# PubChem BioAssay (NCATS)
# Inconclusive results are not listed. The list shows a part of the results. Active and inactive are the calls of the source. Unless noted, calls follow the shape of the dose curve; as a rule, active = well fitted curve in the direction sought with a large enough effect; inconclusive = small, poorly fitted or top-dose-only effect, or another doubt; inactive = no such curve, though single readings can be large; an effect the other way counts as inactive or inconclusive.
# Key:
# [1] = target: Ubiquitin carboxyl-terminal hydrolase 2 (Homo sapiens) (UniProt O75604); test: qHTS for Inhibitors of Ubiquitin-specific Protease USP2a Using CHOP2 as the Reporter: K484 Substrate (AID 652173);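 also: cleavage of internally quenched K48 di-ubiquitin substrate measured as rising fluorescence over time; potency is read from the fitted curve at half-maximal effect; nearly all actives have a fitted effect of over 70% in size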
# Method in brief: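 Kinetic fluorescence (Ex 525/Em 598) tracked cleavage of an internally quenched K48 di-ubiquitin substrate, added as a 100 nM solution. The enzyme was added as a 5 nM USP2 solution before compound pinning, with no-enzyme controls. Buffer: Tris pH 8, beta-mercaptoethanol, CHAPS.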
# [2] = target: Calcium and integrin-binding protein 1 (Homo sapiens) (UniProt Q99828); test: Primary qHTS for Identification of Calcium Integrin Binding Protein 1 (CIB1) Competitor (AID 1508620);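 also: GST tagged CIB1 binding a fluorescein labelled alphaIIb integrin peptide tracer; top concentration of the series differs between compounds; % is scaled to controls: 0 for no effect and ±100 for the full control effect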
# Method in brief: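 Fluorescence polarization competition: GST-tagged CIB1 (1 uM final) preincubated with compound 15 min at room temperature, then FITC-labelled alphaIIb peptide (100 nM final) added. After 15 min at room temperature, polarization read at Ex 480/Em 540.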
# [3] = qHTS profiling for inhibitors of Plasmodium falciparum (3D7) proliferation (AID 743322);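 also: infected erythrocytes exposed to compound for 72 h before lysis; 100% = DMSO vehicle wells and 0% = 0.29 µM artemisinin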; conditions: P. falciparum 3D7 proliferation; at 28.7 µM (top of the series)
# Method in brief: (§1)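 Parasite DNA was quantified by SYBR Green I fluorescence (ex 485, em 535 nm) after overnight lysis in saponin/Triton buffer at room temperature. Cultures at 0.3% parasitemia and 2.5% hematocrit were first exposed to compound for 72 h at 37 C; signals were normalised to artemisinin (0.29 uM) and vehicle wells.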
# [4] = qHTS profiling for inhibitors of Plasmodium falciparum (DD2) proliferation (AID 743323; call rule not given here); conditions: lower = more inhibition; at 28.7 µM (top of the series)
# Method in brief: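 Parasite proliferation measured via DNA-dye fluorescence, as uninfected erythrocytes lack DNA. Cultures at 0.3% parasitemia and 2.5% hematocrit incubated 72 h with compound; signal scaled between vehicle and 0.29 uM artemisinin wells.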
# [5] = qHTS profiling for inhibitors of Plasmodium falciparum (HB3) proliferation (AID 743324); conditions: Plasmodium falciparum HB3 blood-stage proliferation; at 28.7 µM (top of the series);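 also: 100% = DMSO vehicle wells and 0% = artemisinin-treated control wells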
# Method in brief: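 SYBR Green fluorescence (485 ex/535 em) of lysed cultures, incubated overnight at room temperature in the dark, quantifies parasite DNA. Infected erythrocytes at 0.3% parasitemia and 2.5% hematocrit were exposed 72 h; values normalized to DMSO and 0.29 uM artemisinin controls.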
# [6] = target: DNA polymerase kappa (Homo sapiens) (UniProt Q9UBT6); test: qHTS for Inhibitors of Polymerase Kappa: Confirmatory Assay for Cherry-picked Compounds (AID 720501); conditions: purified Pol-kappa, fluorescent strand-displacement substrate; also: potency is read from the fitted curve at half-maximal effect
# Method in brief: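 10 nM human Pol-kappa was preincubated with compound 15 min at room temperature, then 50 nM (final) primer/template substrate with TAMRA-labeled reporter strand and BHQ-2-labeled template added. Fluorescence (Ex 525, Em 598 nm) read at 0 and 10 min.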
# [7] = qHTS profiling of the MIPE4 collection as inhibitors of Plasmodium falciparum (3D7) proliferation (AID 743344; call rule not given here;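 also: scaled between DMSO vehicle wells and 0.29 µM artemisinin as full inhibition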); conditions: P. falciparum 3D7 in erythrocytes, SYBR Green DNA fluorescence, 72 h; at 28.5 µM (top of the series)
# Method in brief: as §1
# [8] = qHTS profiling of the MIPE4 collection as inhibitors of Plasmodium falciparum (DD2) proliferation (AID 743345; call rule not given here); conditions: P. falciparum Dd2 in erythrocytes, SYBR Green DNA, 72 h; at 28.5 µM (top of the series)
# Method in brief: as §1
# [9] = qHTS profiling of the MIPE4 collection as inhibitors of Plasmodium falciparum (DD2) proliferation (Rep 2) (AID 743346; call rule not given here); conditions: P. falciparum Dd2 in erythrocytes, SYBR Green DNA, 72 h; at 28.5 µM (top of the series)
# Method in brief: as §1
# [10] = qHTS profiling of the MIPE4 collection as inhibitors of Plasmodium falciparum (HB3) proliferation (AID 743347; call rule not given here;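 also: plate controls were DMSO vehicle wells for no effect and artemisinin wells for full effect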); conditions: P. falciparum HB3 in erythrocytes, SYBR Green DNA, 72 h; at 28.5 µM (top of the series)
# Method in brief: as §1
# [11] = target: Cytochrome P450 3A4 (Homo sapiens) (UniProt P08684); test: qHTS Assay for Inhibitors and Substrates of Cytochrome P450 3A4 (AID 884); also: % is scaled to controls: 0 for no effect and ±100 for the full control effect; nearly all actives have a fitted effect of over 50% in size
# Method in brief: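 Luminescent readout of luciferin produced by CYP3A4 (20 nM) dealkylation of Luciferin-PPXE, 25 uM (its KM). NADPH-driven reaction ran 60 min at RT after 10 min compound preincubation; data scaled to 57 uM ketoconazole as 100% inhibition.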
# [12] = target: Flap endonuclease 1 (Homo sapiens) (UniProt P39748); test: qHTS Assay for the Inhibitors of FEN1: Confirmatory Assay for Cherry-picked Compounds (AID 720498); conditions: FEN1 flap cleavage, TAMRA/BHQ2 fluorogenic DNA substrate; also: potency is read from the fitted curve at half-maximal effect; nearly all actives have a fitted effect of over 60% in size
# Method in brief: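 Human FEN1 (10 nM reagent) was preincubated with compounds for 15 min at room temperature, then 50 nM final double-flap DNA substrate (5'-TAMRA flap, BHQ-2 quencher strand) was added. Fluorescence (ex 525/em 598 nm) was read at 0 and 15 min.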
# Chain of Ubiquitin carboxyl-terminal hydrolase 2 (Homo sapiens) (O75604 whole entry, looked up): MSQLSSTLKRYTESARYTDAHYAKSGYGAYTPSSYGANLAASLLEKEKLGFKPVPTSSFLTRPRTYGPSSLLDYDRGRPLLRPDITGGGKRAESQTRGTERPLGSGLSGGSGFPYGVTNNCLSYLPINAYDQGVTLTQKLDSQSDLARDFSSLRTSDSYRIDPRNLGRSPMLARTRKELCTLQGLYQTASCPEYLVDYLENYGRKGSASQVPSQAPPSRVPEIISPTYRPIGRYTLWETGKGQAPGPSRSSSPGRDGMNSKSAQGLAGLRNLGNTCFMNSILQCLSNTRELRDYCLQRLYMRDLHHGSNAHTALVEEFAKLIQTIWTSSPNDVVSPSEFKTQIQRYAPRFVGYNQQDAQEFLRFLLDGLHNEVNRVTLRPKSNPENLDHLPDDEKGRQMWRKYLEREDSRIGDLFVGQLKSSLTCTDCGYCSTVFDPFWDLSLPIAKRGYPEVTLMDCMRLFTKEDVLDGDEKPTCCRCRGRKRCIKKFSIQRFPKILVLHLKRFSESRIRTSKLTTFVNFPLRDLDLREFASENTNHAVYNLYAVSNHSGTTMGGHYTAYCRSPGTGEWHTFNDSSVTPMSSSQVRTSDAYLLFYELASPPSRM
# Chain of Calcium and integrin-binding protein 1 (Homo sapiens) (Q99828 whole entry, looked up): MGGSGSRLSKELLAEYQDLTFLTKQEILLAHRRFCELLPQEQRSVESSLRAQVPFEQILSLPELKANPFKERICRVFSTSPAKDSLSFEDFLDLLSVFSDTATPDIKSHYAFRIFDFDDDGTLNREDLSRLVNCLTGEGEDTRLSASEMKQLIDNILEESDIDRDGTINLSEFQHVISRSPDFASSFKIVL
# Chain of DNA polymerase kappa (Homo sapiens) (Q9UBT6 whole entry, looked up): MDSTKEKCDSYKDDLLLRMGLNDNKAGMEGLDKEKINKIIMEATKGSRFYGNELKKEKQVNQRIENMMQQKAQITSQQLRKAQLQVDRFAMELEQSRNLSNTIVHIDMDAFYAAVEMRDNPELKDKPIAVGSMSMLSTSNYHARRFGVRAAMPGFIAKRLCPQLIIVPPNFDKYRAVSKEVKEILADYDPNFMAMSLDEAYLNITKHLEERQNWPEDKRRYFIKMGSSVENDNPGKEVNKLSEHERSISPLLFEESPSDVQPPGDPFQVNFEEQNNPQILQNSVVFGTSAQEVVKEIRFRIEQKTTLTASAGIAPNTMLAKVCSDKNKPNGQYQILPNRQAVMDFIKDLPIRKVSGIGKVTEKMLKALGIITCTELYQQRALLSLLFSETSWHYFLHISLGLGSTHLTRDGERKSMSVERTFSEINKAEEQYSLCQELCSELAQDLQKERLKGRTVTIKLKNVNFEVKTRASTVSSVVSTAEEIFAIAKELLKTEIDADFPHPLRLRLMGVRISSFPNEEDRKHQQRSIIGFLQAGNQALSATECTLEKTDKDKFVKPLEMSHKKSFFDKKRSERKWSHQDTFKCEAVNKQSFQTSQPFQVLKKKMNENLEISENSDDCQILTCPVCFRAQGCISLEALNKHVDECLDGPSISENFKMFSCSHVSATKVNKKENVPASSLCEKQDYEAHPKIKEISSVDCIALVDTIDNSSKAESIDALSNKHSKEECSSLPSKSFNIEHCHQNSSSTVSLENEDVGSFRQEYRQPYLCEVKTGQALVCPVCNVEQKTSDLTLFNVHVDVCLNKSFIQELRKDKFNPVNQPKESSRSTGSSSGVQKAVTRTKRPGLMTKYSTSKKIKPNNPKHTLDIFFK
# Chain of Flap endonuclease 1 (Homo sapiens) (P39748 whole entry, looked up): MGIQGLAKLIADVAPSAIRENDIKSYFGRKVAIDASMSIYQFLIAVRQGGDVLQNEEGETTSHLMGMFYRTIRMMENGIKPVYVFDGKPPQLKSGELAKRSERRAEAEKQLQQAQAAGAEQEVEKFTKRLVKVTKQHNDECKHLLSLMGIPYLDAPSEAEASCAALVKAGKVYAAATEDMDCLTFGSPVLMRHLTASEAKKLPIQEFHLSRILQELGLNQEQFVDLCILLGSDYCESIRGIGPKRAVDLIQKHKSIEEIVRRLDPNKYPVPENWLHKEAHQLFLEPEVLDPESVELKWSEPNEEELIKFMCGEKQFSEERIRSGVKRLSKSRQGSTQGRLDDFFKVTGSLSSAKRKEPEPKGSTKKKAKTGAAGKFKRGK
# Chain of Cytochrome P450 3A4 (Homo sapiens) (P08684 whole entry, looked up): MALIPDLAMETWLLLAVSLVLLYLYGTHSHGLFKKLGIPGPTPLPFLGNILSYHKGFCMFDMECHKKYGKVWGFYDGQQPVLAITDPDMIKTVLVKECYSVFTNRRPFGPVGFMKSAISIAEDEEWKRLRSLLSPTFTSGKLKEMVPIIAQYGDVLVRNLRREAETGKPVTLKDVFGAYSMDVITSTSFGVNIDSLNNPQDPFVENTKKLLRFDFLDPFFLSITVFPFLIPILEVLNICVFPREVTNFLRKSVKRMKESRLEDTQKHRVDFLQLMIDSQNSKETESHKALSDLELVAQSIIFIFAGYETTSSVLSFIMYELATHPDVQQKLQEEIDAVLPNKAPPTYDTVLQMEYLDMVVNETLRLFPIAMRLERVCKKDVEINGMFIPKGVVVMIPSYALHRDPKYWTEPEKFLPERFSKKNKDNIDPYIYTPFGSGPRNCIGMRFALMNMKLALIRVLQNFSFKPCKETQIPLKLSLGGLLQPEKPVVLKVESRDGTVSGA
compound,measurement,setting,value
Cc1ccc(S(=O)(=O)Nc2ccc(C)cc2C(=O)Nc2nc(-c3ccccc3)cs2)cc1,Potency,[1],1.93 µM (active)
same,Potency,[2],inactive
O=C([C@H](Cc1ccc(O[S+](=O)([O-])c2cccc3cccnc23)cc1)N[S+](=O)([O-])c1cccnc1)N1CCN(c2ccccc2)CC1,remaining parasite growth % (stronger effect = lower value),[3],-0.283%
same,"activity, percent of control",[4],0.179%
same,"remaining proliferation (% of control), lower = more inhibition",[5],-0.167%
same,Potency,[2],inactive
Cc1ccc(S(=O)(=O)Nc2ccc(C(=O)Nc3ncc(-c4ccccc4)s3)cc2)cc1,Potency,[1],2.43 µM (active)
same,Potency,[2],inactive
O=C(Nc1nc(-c2ccccc2)cs1)c1ccccc1Cl,Potency,[1],13.7 µM (active)
same,Potency,[2],inactive
COc1cc(NS(=O)(=O)c2ccc(C)cc2)cc(C(=O)Nc2nc(-c3ccccc3)cs2)c1,Potency,[1],2.43 µM (active)
same,Potency,[2],inactive
CC(C)(C)OC(=O)N[C@@H](Cc1ccc(O[S+](=O)([O-])c2cccc3cnccc23)cc1)C(=O)N1CCN(c2ccccc2)CC1,remaining parasite growth % (stronger effect = lower value),[3],-1.52%
same,"activity, percent of control",[4],-0.0871%
same,"remaining proliferation (% of control), lower = more inhibition",[5],-0.489%
same,Potency,[2],inactive
Cc1ccc(S(=O)(=O)Nc2cc(C(=O)Nc3nc(-c4ccccc4)cs3)ccn2)cc1,Potency,[1],6.85 µM (active)
same,Potency,[2],inactive
N[C@@H](Cc1ccc(O[S+](=O)([O-])c2cccc3cnccc23)cc1)C(=O)N1CCN(c2ccccc2)CC1,remaining parasite growth % (stronger effect = lower value),[3],-0.448%
same,"activity, percent of control",[4],3.27%
same,"remaining proliferation (% of control), lower = more inhibition",[5],1.2%
same,Potency,[2],inactive
Cc1ccc(-c2cc(C(=O)Nc3ccccc3)c3ccccc3n2)cc1C,Potency,[1],24.3 µM (active)
same,Potency,[2],inactive
O=C([C@H](Cc1ccc(O[S+](=O)([O-])c2cccnc2)cc1)N[S+](=O)([O-])c1cccc2cnccc12)N1CCN(c2ccccc2)CC1,remaining parasite growth % (stronger effect = lower value),[3],0.0541%
same,"activity, percent of control",[4],4.11%
same,"remaining proliferation (% of control), lower = more inhibition",[5],0.563%
same,Potency,[2],inactive
COc1ccc(C2=Nn3c(nnc3-c3ccccc3OC)SC2)cc1OC1CCCC1,Potency,[6],4.23 µM (active)
same,Potency,[2],inactive
Cc1ccc(-c2cc(C(=O)Nc3ccc(S(=O)(=O)N(C)C)cc3)c3ccccc3n2)cc1C,Potency,[1],4.32 µM (active)
same,Potency,[2],inactive
CC(C)(C)OC(=O)N[C@@H](Cc1ccc(O[S+](=O)([O-])c2cccnc2)cc1)C(=O)N1CCN(c2ccccc2)CC1,remaining parasite growth % (stronger effect = lower value),[3],-0.793%
same,"activity, percent of control",[4],0.682%
same,"remaining proliferation (% of control), lower = more inhibition",[5],-0.169%
same,Potency,[2],inactive
Cc1ccc(S(=O)(=O)Nc2ccccc2C(=O)Nc2ncc(-c3ccccc3)s2)cc1,Potency,[1],1.93 µM (active)
same,Potency,[2],inactive
COC(=O)[C@H](Cc1ccc(O[S+](=O)([O-])c2cccc3cnccc23)cc1)N(C)[S+](=O)([O-])c1ccc2cnccc2c1,remaining parasite growth % (stronger effect = lower value),[3],-0.184%
same,"activity, percent of control",[4],3.76%
same,"remaining proliferation (% of control), lower = more inhibition",[5],0.837%
same,Potency,[2],inactive
O=C([C@H](Cc1ccc(O[S+](=O)([O-])c2cccc3cnccc23)cc1)N[S+](=O)([O-])c1cccc2cnccc12)N1CCN(Cc2ccccc2)CC1,"parasite growth, % of DMSO control",[7],4.76%
same,"parasite growth remaining, % of DMSO control (lower = more inhibition)",[8],6.64%
same,"parasite growth, % of control (lower = inhibition)",[9],19.3%
same,"growth, % of control",[10],5.19%
same,Potency,[2],inactive
Cc1nc(NC2CCCCC2)c2nc(-c3ccccc3)n(CC3CCN(C)CC3)c2n1,Potency,[11],inactive
same,Potency,[2],inactive
COc1ccc(-c2ccc3ncnc(NCc4cccs4)c3c2)cc1OC,Potency,[12],37.9 µM (active)
same,Potency,[2],inactive
Cc1ccc(S(=O)(=O)Nc2ccccc2C(=O)Nc2ccc(-c3ccccc3)nn2)cc1,Potency,[1],3.85 µM (active)
same,Potency,[2],inactive
N[C@@H](Cc1ccc(O[S+](=O)([O-])c2cccc3cccnc23)cc1)C(=O)N1CCN(c2ccccc2)CC1,remaining parasite growth % (stronger effect = lower value),[3],0.473%
same,"activity, percent of control",[4],1%
same,"remaining proliferation (% of control), lower = more inhibition",[5],0.538%
same,Potency,[2],inactive
O=C(NCCN1CCCC1)[C@H](Cc1ccc(OS(=O)(=O)c2cccc3cnccc23)cc1)NS(=O)(=O)c1cccc2cnccc12,remaining parasite growth % (stronger effect = lower value),[3],0.578%
same,"activity, percent of control",[4],49.2%
same,"remaining proliferation (% of control), lower = more inhibition",[5],1.37%
same,Potency,[2],inactive
